Assay results: PubChem BioAssay (NCATS)
Records with an inconclusive call do not appear. A number with no mark means an inactive call. The call rests on the fitted dose curve; in most records, active means well fitted cell-killing curve with a large enough effect; inconclusive means small, poorly fitted or top-dose-only effect; inactive means flat fitted curve, though single readings scatter.

test: qHTS of pediatric cancer cell lines to identify multiple opportunities for drug repurposing: Primary screen for control Hh wild type fibroblast cells (AID 1347106); conditions: Hh wild-type fibroblast viability, CellTiter-Glo luminescence, 48 h; series mostly up to 46 µM; activity change, negative = cytotoxic: at the top concentration;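 further: a drop in luminescence marks cytotoxicity and a rise apparent proliferation; nearly all actives have a fitted effect of over 55% in size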
From the text: Drug repurposing or repositioning has been offered as a strategy for drug development in oncology programs. This approach has special potential for childhood cancers and other rare or orphan diseases, where the expected return on new drug development has been a disincentive to pharmaceuticals.
In this project we exploit the poly-pharmacology of drugs to discover new indications via phenotypic screening of a panel of 19 well-characterized cell lines derived from solid tumors seen in children and adolescents. The goal is to identify approved drugs with previously unrecognized anticancer properties that has the potential to reveal new mechanisms and biological processes involved in carcinogenesis or drug resistance. We employed a titration-based paradigm (quantitative high-throughput screening or qHTS), where all compounds were tested at multiple concentrations for their effect on cell viability. Concentration-response curves (CRCs) were derived directly from the primary screen, and both potency and efficacy values were used to identify compounds with robust bioactivity profiles. We screened the NIH Chemical Genomics Center (NCGC) Pharmaceutical Collection (NPC) and Mechanism Interrogation Plate (MIPE) small molecule collections of approved and investigational compounds against these cell lines; and measured metabolically active cells after 48 hours of compound treatment as a proxy for cell viability.
Assay Submitter: Nathalia J. Martinez, National Center for Advancing Translational Sciences, National Institutes of Health, Rockville, MD, USA; email: natalia.martinez@nih.gov
[1] Shen, M et al. Quantitative high-throughput phenotypic screening of pediatric cancer cell lines identifies multiple opportunities for drug repurposing. Oncotarget 2017 Dec 19;9(4):4758-4772. PMID 29435139.
The cells were obtained from University of North Carolina (UNC), Pediatric Preclinical Testing Program (PPT), and Coriell Institute (CI).
qHTS cell viability assay:
Cells were assayed in growth media at a density of 500-1,000 cells/well. Five microliters of cells were dispensed into 1,536-well, white, solid-bottom, TC-treated plates (Greiner Bio One) using a multidrop dispenser and incubated at 37 degrees C, 5% CO2, under a humidified atmosphere for 5 hours. Twenty-three nanoliters of compounds and controls (neutral control DMSO or positive control bortezomib at final concentration of 2.3 µM) were subsequently transferred by Kalypsys pintool. For primary screens, the MIPE collection was tested at 11-point dilutions (final concentrations range from 0.78 nM to 46 µM) and the NPC collection at 8-point dilutions (final concentrations range from 0.59 nM to 46 µM). Compounds tested in follow-up screens were assayed at 11-point dilutions. Cells were incubated for 48 hours, followed by addition of 3 µL of CellTiter-Glo (Promega). After a 15 min incubation at room temperature, samples were analyzed for luminescence intensity using a ViewLux High-throughput CCD imager equipped with clear filters.
On the % scale 0 is the no-effect control and ±100 the full control effect.

| Compound | activity change, negative = cytotoxic |
| --- | --- |
| CCNC(=O)/C=C/c1cccc(Br)c1 | 5.09% |
| CN(CCCN1c2ccccc2CCc2ccccc21)CC(=O)c1ccc(Cl)cc1 | 18.1% |
| Cc1cc2c(OCC(CNC(C)(C)C)OC(=O)c3ccccc3)cccc2[nH]1 (stereo not given) | 10.2% |
| Cc1c[nH]c2ccccc12 | 7.56% |
| CCCCCCCCCCCCCC(=O)OC(C)C | 9.36% |
| CC(=O)NO | 10.3% |
| C[N+]1(C)CCC(=C(c2ccccc2)c2ccccc2)CC1 | 11% |
| CC(=O)O[C@]1(C(C)=O)CC[C@H]2[C@@H]3C=C(C)C4=CC(=O)CC[C@]4(C)[C@H]3CC[C@@]21C | 4.97% |
| CCC(Cc1c(I)cc(I)c(N)c1I)C(=O)O (stereo not given) | 0.832% |
| O=C1OC(CN2CCOCC2)CN1/N=C/c1ccc([N+](=O)[O-])o1 (stereo not given) | 8.35% |
| CN(C)CCOC(c1ccc(Cl)cc1)c1ccccn1 (stereo not given) | -10.7% |
| CN(C)CCN1C(=O)c2ccccc2N(C)c2ccccc21 | 0.814% |
| O=C(c1ccc(F)cc1)C1CCN(CCn2c(=S)[nH]c3ccccc3c2=O)CC1 | 8.96% |
| NS(=O)(=O)c1ccc(Cl)c(S(N)(=O)=O)c1 | -1.21% |
| Cc1ccc2c(Br)cc(Br)c(O)c2n1 | -8.94% |
| Oc1ccc(Cl)cc1Cc1cc(Cl)ccc1O | -27.4% |
| O=C1OC2(c3ccccc31)c1cc(Br)c(O)c(Br)c1Oc1c2cc(Br)c(O)c1Br | -12.3% |
| CC(C)(Cc1c[nH]c2ccccc12)NCC(O)COc1ccccc1C#N (stereo not given) | -10.2% |
| OCc1ccccn1 | 1.91% |
| C#C[C@]1(O)CC[C@H]2[C@@H]3CCC4=CC(=O)CC[C@@H]4[C@H]3CC[C@@]21CC | 4.5% |

| Compound | activity change, negative = cytotoxic |
| --- | --- |
| CC(C)n1c(/C=C/[C@@H](O)C[C@@H](O)CC(=O)O)c(-c2ccc(F)cc2)c2ccccc21 | -19% |
| NC(=O)c1ccccc1O | -6.17% |
| Nc1ccc(S(=O)(=O)NCc2ccccc2)cc1 | 3.28% |
| CCCCOC(=O)CC(CC(=O)OCCCC)(OC(C)=O)C(=O)OCCCC | 17.8% |
| O=[N+]([O-])c1cccc(S(=O)(=O)NCCNS(=O)(=O)c2cccc([N+](=O)[O-])c2)c1 | 1.15% |
| CC(C)(C)NC[C@H](O)COc1cccc2c1CCCC2=O | 13.2% |
| OC[C@H]1O[C@@H](Oc2ccc(O)cc2)[C@H](O)[C@@H](O)[C@@H]1O | 7.94% |
| Cc1ccc(S(=O)(=O)NC(=O)NC2CCCC2)cc1 | 21.4% |
| CCCN(CCc1cccs1)[C@H]1CCc2c(O)cccc2C1 | 4.89% |
| COP(=O)(OC)OC(c1ccc(Cl)cc1)P(=O)(OC)OC (stereo not given) | 9.27% |
| CCc1oc2ccccc2c1C(=O)c1cc(I)c(O)c(I)c1 | -1.99% |
| N#C/C(=C1\SCC(c2ccccc2Cl)S1)n1ccnc1 (stereo not given) | 17.3% |
| O=C1[C@H](CC[C@H](O)c2ccc(F)cc2)[C@@H](c2ccc(O)cc2)N1c1ccc(F)cc1 | 13% |
| OCCOCCN1CCN(C2=Nc3ccccc3Sc3ccccc32)CC1 | -1.33% |
| CCN(CC)CCNC(=O)COc1ccc(OC)cc1 | 8.73% |
| O=C(O)c1ccc(S(=O)(=O)N(Cl)Cl)cc1 | 0.605% |
| O=C(O)CCC(=O)Nc1ccc(S(=O)(=O)Nc2nccs2)cc1 | -0.593% |
| CCO[C@@H]1O[C@H](C(COCc2ccccc2)OCc2ccccc2)[C@H](OCc2ccccc2)[C@H]1O (stereo not given in full) | 7.81% |
| CCOc1ccc(NC(C)=O)cc1 | 1.81% |
| CC[N+](C)(CC)CCOC(=O)C(O)(c1ccccc1)C1CCCCC1 (stereo not given) | -0.777% |
